Ecoli rRNA inh = inhibits bacterial ribosomal RNA function over humanized ribosomes. E. coli WT GFP vs humanized-ribosome RFP mutants, fluorescence, 24 h; active compounds read low; DMSO median 0, no signal -100. GFP signal change (wild-type ribosome), % (concentration not given with the values). 350,000 tested, 1.6% active. AID 720706;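 active = significant combined selectivity score with lowered wild-type GFP, culture density cut under 30%, mutant RFP and density less affected; inactive = any of these conditions unmet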
esBAF inh = inhibitors of esBAF chromatin remodeling in mouse ES cells. Bmi1-luciferase knock-in reporter, 24 h; 100% = twice the neutral-well signal. reporter increase, % at 12.5 µM. 350,000 tested, 2% active. AID 602393; in the data active = activation above about 40%;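 also: 0% = median of the plate's neutral control wells and 100% = double that signal; a rise in the Bmi1 reporter signal indicates esBAF inhibition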
MITF TRPM1 HTS = MITF TRPM1 promoter activation in melanoma cells; SK-MEL-5 TRPM1-promoter luciferase, 24 h; % of positive control, neutral wells = 0; activation, % at 12.5 µM; 300,000 tested, 0.75% active;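 active = mean activation of at least 80% with every replicate also reaching 80%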;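 also: 0% = neutral control wells and 100% = parthenolide positive control wells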
Wnt bcat act = Wnt/beta-catenin pathway activation. activation, % at 9.35 µM. Wnt/beta-catenin reporter cell assay, activator, plate reader. 300,000 tested, 1.2% active. AID 743398; in the data active = activation above about 30%, passing the limit was not always enough;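 also: 0% = neutral control wells and 100% = positive control wells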
MLL AF4-AF9 inh = inhibitors of human MLL-AF4/AF9 interaction. AlphaScreen, biotin-AF4 peptide binding to FLAG-AF9. 350,000 tested, 0.47% active. P42568. inhibition, % at 10 µM. AID 651704;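 active = every replicate reaching a set inhibition limit, whatever the replicate mean, cut at about 25% in these data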;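 also: 0% = plate neutral control median and 100% = total signal loss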
Target sequence (P42568 whole entry, looked up): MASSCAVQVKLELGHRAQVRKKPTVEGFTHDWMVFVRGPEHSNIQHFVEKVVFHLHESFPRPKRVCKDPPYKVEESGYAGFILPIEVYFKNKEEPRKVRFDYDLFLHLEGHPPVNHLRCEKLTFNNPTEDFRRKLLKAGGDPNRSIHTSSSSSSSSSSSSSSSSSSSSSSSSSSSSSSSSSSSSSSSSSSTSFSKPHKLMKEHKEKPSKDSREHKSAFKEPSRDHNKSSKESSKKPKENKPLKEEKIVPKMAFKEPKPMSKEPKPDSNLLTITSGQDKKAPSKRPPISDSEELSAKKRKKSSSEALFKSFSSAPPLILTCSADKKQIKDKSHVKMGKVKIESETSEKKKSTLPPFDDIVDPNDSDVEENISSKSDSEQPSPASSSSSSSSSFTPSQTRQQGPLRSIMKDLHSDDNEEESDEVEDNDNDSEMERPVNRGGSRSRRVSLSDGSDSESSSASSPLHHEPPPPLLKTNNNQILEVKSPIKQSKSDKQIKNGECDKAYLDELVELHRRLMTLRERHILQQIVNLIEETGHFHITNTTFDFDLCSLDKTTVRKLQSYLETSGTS
* = called active by the depositor. The list is not random: actives were taken first. Their share in the collection is about 3.7%.

How did CC(=O)NC1(c2ccccc2)CCN(c2nc(C)cc(C)n2)CC1 do in these assays?
esBAF inh: 1; MITF TRPM1 HTS: 1

What do the screens show for `c1cncc(-c2nc3ccccc3s2)c1`?
Ecoli rRNA inh: 1; esBAF inh: inconclusive; MITF TRPM1 HTS: 85*; Wnt bcat act: inconclusive; MLL AF4-AF9 inh: -8

Results for Cc1nnc(C)n1N ?
Ecoli rRNA inh: 13; esBAF inh: -1; MITF TRPM1 HTS: -9; Wnt bcat act: 0; MLL AF4-AF9 inh: -3

How did CCCc1ccc2oc(C(=O)N3CCC(COC)C3)c(C)c2c1 (stereo not drawn) do in these assays?
Ecoli rRNA inh: -15; esBAF inh: 54*; MITF TRPM1 HTS: 103*; Wnt bcat act: 11; MLL AF4-AF9 inh: -5

How did Cc1cc(Br)cc(Cl)c1OCC(=O)N1CCN(C(=O)c2ccco2)CC1 do in these assays?
Ecoli rRNA inh: -8; esBAF inh: -4; MITF TRPM1 HTS: -3; Wnt bcat act: 59*; MLL AF4-AF9 inh: inconclusive

Results for CC(NC(=O)c1ccco1)C(c1cccs1)N1CCN(c2ccc(F)cc2)CC1 (stereo not drawn) ?
Ecoli rRNA inh: 2; MITF TRPM1 HTS: -11; Wnt bcat act: -1; MLL AF4-AF9 inh: -25

Results for CNC(=O)CSc1nc(N)c2c3c(sc2n1)CCC3 ?
esBAF inh: -6; MITF TRPM1 HTS: 4

Results for COc1ccc(C(=O)Nc2nc3ccccc3s2)cc1OC ?
Ecoli rRNA inh: -29; esBAF inh: 78*; MITF TRPM1 HTS: 78; Wnt bcat act: -1; MLL AF4-AF9 inh: 3

What do the screens show for `Cc1ccc(-c2cc(Cc3ccccc3)c(=O)[nH]n2)cc1`?
Ecoli rRNA inh: -36*; Wnt bcat act: -2; MLL AF4-AF9 inh: -2

Results for O=C(NC(=O)N1CCN(c2ccccc2)CC1)c1ccc(Cl)cc1 ?
esBAF inh: 49*

How did Cc1ccc(-c2cnc(-c3ccncc3)o2)cc1 do in these assays?
esBAF inh: 45*; MITF TRPM1 HTS: 40

How did O=C1c2ccccc2NC(c2ccc(-c3ccccc3F)o2)N1O (stereo not drawn) do in these assays?
Ecoli rRNA inh: 2; esBAF inh: 32; MITF TRPM1 HTS: inconclusive; Wnt bcat act: inconclusive; MLL AF4-AF9 inh: 0

How did O=C(Nc1cc(Cl)ccc1Cl)c1cc(-c2ccco2)on1 do in these assays?
Ecoli rRNA inh: 9; esBAF inh: 5; MITF TRPM1 HTS: -11; Wnt bcat act: -1; MLL AF4-AF9 inh: 0

What do the screens show for `NC(=O)c1sc2nc3c(cc2c1N)CCCCCC3`?
Ecoli rRNA inh: -13; esBAF inh: 46*; MITF TRPM1 HTS: 74; Wnt bcat act: 7; MLL AF4-AF9 inh: 0

How did COC(=O)c1ccc(COc2cc(C)ccc2C)o1 do in these assays?
Ecoli rRNA inh: -2; esBAF inh: 70*; MITF TRPM1 HTS: 82*; Wnt bcat act: 7; MLL AF4-AF9 inh: -8

What do the screens show for `Cc1ccc(-n2c(C)csc2=N)cc1`?
esBAF inh: 35; MITF TRPM1 HTS: 59

How did Cc1ccc(NC(=O)c2cccnc2)cc1C do in these assays?
Ecoli rRNA inh: 12; esBAF inh: 49*; Wnt bcat act: 5; MLL AF4-AF9 inh: -4

How did CC(=O)c1ccc(OCc2cn(CC(=O)c3ccc(O)cc3)nn2)c(C)c1 do in these assays?
Ecoli rRNA inh: -31*; esBAF inh: 2; Wnt bcat act: -2; MLL AF4-AF9 inh: 3

What do the screens show for `COc1ccccc1NC(=O)c1nn(-c2cccc(C(F)(F)F)c2)ccc1=O`?
esBAF inh: -1; MITF TRPM1 HTS: 19; Wnt bcat act: -1

What do the screens show for `O=C(NCc1cccs1)c1ccc(CS(=O)(=O)c2ccc(Cl)cc2)o1`?
esBAF inh: -9; MITF TRPM1 HTS: 10

Results for CC(C)NC(=O)Nc1ccc2c(c1)C(=O)N([C@H](C)CO)C[C@@H](C)[C@@H](CN(C)C(=O)CCCN(C)C)OCCCC[C@@H](C)O2 ?
Ecoli rRNA inh: 2; MLL AF4-AF9 inh: -2

Results for CCOC(=O)c1c(C)[nH]c(C(=O)OCC(=O)NCc2ccccc2)c1C ?
Ecoli rRNA inh: 0; esBAF inh: 19; MITF TRPM1 HTS: 16; Wnt bcat act: -1; MLL AF4-AF9 inh: 1

Results for O=C(/C=C/c1ccc(OC(F)F)cc1)Nc1cccc(S(=O)(=O)NC2=NCCCCC2)c1 ?
Ecoli rRNA inh: -22; esBAF inh: 54*; MITF TRPM1 HTS: 11; Wnt bcat act: 8; MLL AF4-AF9 inh: 2

What do the screens show for `Oc1c(C(Nc2ccccn2)c2ccccn2)ccc2cccnc12` (stereo not drawn)?
Ecoli rRNA inh: -52; MITF TRPM1 HTS: -70; Wnt bcat act: 76*

Results for Cc1ccc(C(=O)Nc2ccc3c(c2)OCO3)o1 ?
esBAF inh: 48*; MITF TRPM1 HTS: 13

Results for COc1ccc(NC(=O)c2cc(C)on2)cc1OC ?
esBAF inh: 10; MITF TRPM1 HTS: 0

What do the screens show for `O=[N+]([O-])c1ccccc1C=NNc1ccccc1`?
Ecoli rRNA inh: -7; esBAF inh: 91*; MITF TRPM1 HTS: 27; Wnt bcat act: 35*; MLL AF4-AF9 inh: 0

Results for Nc1cc(Cl)c(N)cc1Cl ?
esBAF inh: -6; MITF TRPM1 HTS: 5; Wnt bcat act: 8

How did O=C(Nc1nc2c(s1)CCc1ccccc1-2)c1ccco1 do in these assays?
esBAF inh: 62*

How did COc1ccc(NC(=O)CNCc2cccs2)c(OC)c1 do in these assays?
Ecoli rRNA inh: 2; esBAF inh: 10; Wnt bcat act: 2; MLL AF4-AF9 inh: -2

How did CC(C)(C)OC(=O)NCCC(=O)N/N=C/c1cccc2cccnc12 do in these assays?
Ecoli rRNA inh: -16*; esBAF inh: -4; Wnt bcat act: 0

How did Cc1ccc(S(=O)(=O)NCCC(=O)N2CC(C)OC(C)C2)cc1C (stereo not drawn) do in these assays?
Ecoli rRNA inh: -1; MITF TRPM1 HTS: 8; Wnt bcat act: -2; MLL AF4-AF9 inh: inconclusive

Results for O=C(Nc1ccc2oc(-c3ccccc3F)nc2c1)c1ccccc1F ?
Ecoli rRNA inh: -22; esBAF inh: 85*; MITF TRPM1 HTS: 60; Wnt bcat act: 15; MLL AF4-AF9 inh: -5

What do the screens show for `CCOC(=O)c1ccc2c(c1)nc(SCC(=O)N1CCOCC1)n2CC`?
Ecoli rRNA inh: -39*; MITF TRPM1 HTS: 7; Wnt bcat act: 0; MLL AF4-AF9 inh: 0

What do the screens show for `C[C@H]1CN([C@@H](C)CO)C(=O)c2cc(NC(=O)Nc3cccc4ccccc34)ccc2O[C@H]1CN(C)S(=O)(=O)c1cn(C)cn1`?
Ecoli rRNA inh: 1; esBAF inh: 0; MLL AF4-AF9 inh: 0
